Compounds without any hit were thinned out: in the full panel of roughly 83,000, 20% have a hit.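 The endpoint reported here, percent growth, reads 100 for growth as untreated, 0 for no net growth and -100 for all cells dead.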 Activity calls are given as the source filed them.

The subject of the experiment is NCI-H460 lung. The experiment in a line: NCI-60 one-dose screen, 48 h (100 = growth as untreated, 0 = no growth, -100 = all killed). The following applies: 10 µM unless noted. How it is done: Growth inhibition of the NCI-H460 human Non-Small Cell Lung tumor cell line is measured as a screen for anti-cancer activity. Cells are grown in 96 well plates and exposed to the test compound for 48 hours. Compounds are tested at a single concentration, which is 10^-5 M for most compounds. The reported endpoint is percent growth (GI% or GIPRCNT), where numbers from 0 - 100% represent growth inhibition, and numbers from -100% - 0 represent cell death. For example, a value of 40 represents 60% growth inhibition. A value of 0 means no net growth occurred over the course of the experiment. A value of -40 indicates 40% of cells at the beginning of the experiment died by the end of the experiment. A value of -100 means all cells are dead at the end of the experiment.
NCI-60 Human Tumor Cell Lines Screen was performed using the standard one-dose NCI protocol, which is described in more detail at https://dtp.cancer.gov/discovery_development/nci-60/default.htm.
Compounds with GIPRCNT values below 10 were considered active. Activity score was based on GIPRCNT using the following formula: […]
Score is 0 for GIPRCNT values of 100 or above, 50 for GIPRCNT values of 0, and 100 for GIPRCNT values of -100.
On to `O=C(Nc1ccccc1O)c1ccccc1Nc1ccnc(C(F)(F)F)c1`, for which the growth is 97.3% (inactive).
Consider `CC(=O)N/C(=C1/OC(C(O)C(O)C(O)CO)CN1C)[P+](c1ccccc1)(c1ccccc1)c1ccccc1` (stereo not given), for which the growth is 108% (inactive).
Take `O=C1/C(=C/c2ccccc2)CN(C(=O)c2cccnc2)C/C1=C\c1ccccc1`: the growth is -35.1% (active).
In the case of `O=C1OCC2=C1C(c1cccc(C(F)(F)F)c1)c1cc3c(cc1N2CCO)OCO3` (stereo not given), the growth was 13% (inactive).
`Cc1nn(-c2ccccc2)c(/N=C/N(C)C)c1/C=C/C(=O)c1ccc(Cl)cc1`: the growth is 103% (inactive).
On to `CCN1C(=S)N(CC)C2C1NC(=S)N2/N=C/C=C/c1ccccc1OC` (stereo not given), for which the growth was 6.8% (active).
Consider `Cc1ccc(C(=O)c2ccc(CC(=O)N/N=C/c3ccc(O)cc3O)n2C)cc1`, for which the growth is 21.1% (inactive).
Consider `Cc1ccc(C)c(-n2c(-c3ccc(Br)cc3)csc2=NC(=O)c2ccccc2F)c1`, for which the growth is 40.3% (inactive).
`CC(/C=C1\SC(=S)N(CC(=O)NC(Cc2c[nH]c3ccccc23)C(=O)O)C1=O)=C\c1ccccc1` (stereo not given): the growth was 103% (inactive).
On to `O=C1Nc2ccccc2C2c3cccn3-c3ccccc3N12` (stereo not given), for which the growth was 88.9% (inactive).
Take `CSCCC(NC(=O)c1ccccc1)C(=O)N/N=C1\S/C(=C/c2ccc(Cl)cc2)C(=O)N1C` (stereo not given): the growth was 95.9% (inactive).
As to `CN(C)c1ccc(C(=NO)c2ccc(N(C)C)cc2)cc1`, the growth is 7.18% (active).
With `CN(C)c1ccc(/C=C2/C=C(c3ccccc3)OC2=O)cc1`, the growth was 103% (inactive).
For `COC(=O)C1=Nc2ccc(F)cc2/C1=C\c1sc(Nc2ccc(O)cc2)nc1O` the value was 102% (inactive); for `CO[C@H](C(=O)[C@@H](O)[C@@H](C)O)[C@@H]1Cc2cc3cc(O[C@H]4C[C@@H](O[C@H]5C[C@@H](O)[C@H](O)C(C)O5)[C@H](O)C(C)O4)c(C)c(O)c3c(O)c2C(=O)[C@H]1O[C@H]1C[C@@H](O[C@H]2C[C@@H](O[C@H]3C[C@@H](OC)[C@H](O)C(C)O3)[C@@H](O)C(C)O2)C(O)(O)C(C)O1` (stereo not given in full), 9.9% (active).
For `C=CC(C)(O)CC/C=C(\CO)C(=O)OC1C(C)OC(O[C@](C)(C=C)CC/C=C(\CO)C(=O)O[C@H]2C[C@@]3(C(=O)OC4OC(CO)C(O)C(O)C4OC4OC(C)C(OC5OC(CO)C(O)C5O)C(OC5OC(CO)C(O)C(O)C5O)C4O)C(CC2(C)C)C2=CCC4[C@@]5(C)CC[C@H](OC6OC(COC7OC(C)C(O)C(O)C7OC7OCC(O)C(O)C7O)C(O)C(O)C6NC(C)=O)C(C)(C)C5CC[C@@]4(C)[C@]2(C)C[C@H]3O)C(O)C1O` (stereo not given in full) the value was 57.8% (inactive); for `Nc1c(C(=O)Nc2cccc3ncccc23)sc2nc3c(cc12)C(=O)CCC3`, 19.9% (inactive); for `CCCCCCCCn1ccc2cc(NC(=O)Cn3cc(CN4CCC(C)CC4)nn3)ccc21`, -70.2% (active).
For the compound `CC1(C)O[C@H]2OC3CCC(=O)CC3(O)[C@H]2O1` (stereo not given in full), the growth was 101% (inactive).
`COc1ccc2nc(Cl)c(/C=C/C(=O)c3ccc(NC(=O)CSc4nnc(-c5ccc(Cl)c(Cl)c5)n4-c4ccccc4)cc3)cc2c1`: the growth was 97.7% (inactive).
Take `CCOC(=O)C/C(=N\Nc1cc(=O)[nH]c2ccc(Cl)cc12)C(=O)OCC`: the growth is 103% (inactive).
For `Cc1[nH]c(C(=O)Nc2ccc(C(N)=O)cc2NC(C)C)c(Cl)c1Cl` the value was 93.1% (inactive); for `CC[C@@H](c1ccc2cc(OC)ccc2c1)C(C)(C)C(=O)F`, 106% (inactive).
With `C(/C=C/c1ccccc1)=Nc1ccc(CCc2ccc(N=C/C=C/c3ccccc3)cc2)cc1`, the growth is 54.8% (inactive).
For `O=C(N=Nc1c(O)[nH]c2ccccc12)Nc1ccc(Cl)cc1` the value was 91.3% (inactive); for `Cn1c(O)c(C(/C=C/c2ccccc2)=Nc2ccccc2N)c(=O)n(C)c1=O`, 104% (inactive).
For the compound `COc1ccc2cc(-c3cnc4nonc4n3)ccc2c1`, the growth was 74.4% (inactive).
For `CCN1C(=O)N(CC)C2C1NN=C1SCC(=O)N12` (stereo not given) the value was 103% (inactive); for `O=C(CSc1nc2ccc([N+](=O)[O-])cc2[nH]1)Nc1ccc(Br)cc1`, 47.7% (inactive).
For the compound `CN1CCN(CCCOC(=O)c2c3c(n4ccccc24)C(=O)c2ncccc2C3=O)CC1`, the growth was -15.1% (active).
For `Cn1cc(C(=O)c2nc(-c3c[nH]c4ccc(Br)cc34)no2)c2cc(Br)ccc21` the value was 12.5% (inactive); for `C#CCOc1ccc2ncnc(Nc3cccc(NC(=O)CCl)c3)c2c1`, 49.2% (inactive); for `COc1cc2cc(Oc3ccc(NC(=O)Nc4ccccc4)cc3)c(C)nc2cc1OCCN1CCCCC1`, 33% (inactive).
With `CN(C)c1ccc(/C=C/C(=O)c2ccc(Nc3nc(Nc4ccc(F)cc4)nc(Nc4ccc(Cl)cc4)n3)cc2)cc1`, the growth is 62.7% (inactive).
In the case of `O=[N+]([O-])/C(=C\c1ccco1)c1ccccc1Cl` it was 68.1% (inactive).
Turning to `CC(C)=CC(=O)N[C@@H]1CC2CCC3C(CC[C@@]4(C)C3CC[C@@H]4C(C)N(C)C)[C@@]2(C)C[C@@H]1O` (stereo not given in full), the growth was 32.1% (inactive).
As to `COc1cc2cc(NCc3ccc(OC(F)F)cc3)nc(C)c2cc1OC`, the growth was 57.2% (inactive).
In the case of `N#Cc1nc(-c2ccc(F)cc2)oc1S(=O)(=O)N1CCN(c2ccc(F)cc2)CC1` it was 102% (inactive); in that of `CCOC(=O)c1c(NC(=O)c2ccc(C(C)(C)C)cc2)sc2cc(O)ccc12`, 98.1% (inactive); in that of `O=C(Cn1cc(CN2C(=O)c3ccccc3S2(=O)=O)nn1)Nc1cccc(Cl)c1`, 111% (inactive).
